The campaign covered roughly 290,000 compounds. About 27,000 (9.3%) were called active. The sample holds actives, similar compounds and a random draw of the others, so the mix is not that of the screen. Values without a mark were called inactive. No stated cut-off is given here; in the data, active means inhibition mostly above about 28% (no sharp cut-off); inactive means mostly below about 43%.
experiment: A qHTS for Small Molecule Inhibitors of Shiga Toxin; conditions: Vero cells, Shiga toxin protein synthesis inhibition reporter; at 38.7 µM, hits give high values; further: 0% is about no effect

| SMILES | inhibition |
| --- | --- |
| Cc1cc(C)cc(NC(=O)N2CCCCCCC2)c1 | -6.48% |
| CCCCn1c(SCC(=O)N2CCOCC2)nc2c1c(=O)n(C)c(=O)n2C | -5.05% |
| O=C(N/N=C/c1cccnc1)c1ccc(NC(=O)c2ccc(F)cc2)cc1 | 12.4% |
| O=C(/C=C/c1ccc(OCc2c(F)cccc2Cl)cc1)N1CCOCC1 | 54.8% |
| Cn1c(CN2CCOCC2)nc2cc(NC(=O)c3ccc(Cl)cc3)ccc21 | 69.5% (active) |
| COc1ccc(C(=O)NC2CC(C)(C)NC(C)(C)C2)cc1OC | 2.67% |
| O=C(Nc1ccc(N2CCOCC2)cc1)c1ccc(-c2ccccc2[N+](=O)[O-])o1 | 46.4% (active) |
| CCN(CC)c1ccc2cc(C(N)=O)/c(=N\NC(=O)c3ccncc3)oc2c1 | 24.7% |
| CC1C(=O)Nc2ccccc2N1C(=O)c1c(F)cccc1F (stereo not given) | -5.2% |
| CCCOc1ccc(C(=O)NCCc2ccccc2)cc1 | 39.8% |
| O=C(CN1C(=O)COc2ccccc21)Nc1ccc(F)cc1 | 74.4% (active) |
| COc1ccccc1NC(=O)C1CCCN1S(=O)(=O)c1ccc(Cl)cc1 (stereo not given) | 23.6% |
| COc1ccc([N+](=O)[O-])cc1C1NN=C(c2cccc3ccccc23)S1 (stereo not given) | -12.5% |
| CCOC(=O)c1c(C)[nH]c(C(=O)NCCN2CCOCC2)c1C | 2.41% |
| O=C(Nc1cc(C(=O)Nc2ccc(S(=O)(=O)O)cc2)cc(C(=O)Nc2ccc(S(=O)(=O)O)cc2)c1)Nc1cc(C(=O)Nc2ccc(S(=O)(=O)O)cc2)cc(C(=O)Nc2ccc(S(=O)(=O)O)cc2)c1 | -5.01% |
| COc1ccc(-c2noc(C(C)NS(=O)(=O)c3ccc(NC(C)=O)cc3)n2)cc1 (stereo not given) | -7.2% |
| CCCCNC(=O)N1CCCC(N(C)CCc2ccc(OC)c(OC)c2)C1 (stereo not given) | -2.02% |
| COC(=O)C1=CN(Cc2ccc(OC)cc2)C=C(C(=O)OC)C1c1ccc(O)c(OC)c1 | -14.4% |
| CCC1C(=O)c2ccccc2N(C)C1=O (stereo not given) | -0.747% |
| OC(COc1ccc2ccccc2c1)CN1CCOCC1 (stereo not given) | 26.8% (active) |

| SMILES | inhibition |
| --- | --- |
| COC(=O)C1=C(O)/C(=C/c2ccc(OCC(=O)Nc3ccccc3)cc2)N=C1C | -18.9% |
| CC(NC(=O)c1ccc(N2CCNCC2)c([N+](=O)[O-])c1)C12CC3CC(CC(C3)C1)C2 (stereo not given) | -0.798% |
| COc1ccc(OC)c(C(=O)c2ccc(C(=O)O)cc2)c1 | 29.1% |
| COc1cccc(N(CC(=O)Nc2cccc(F)c2)S(C)(=O)=O)c1 | 12.9% |
| COc1cc(-c2n[nH]c(=S)n2Cc2ccccc2)cc(OC)c1OC | -7.08% |
| CC(C)Cc1nnc(NC(=O)CN2C(=O)NC3(CCCCC3)C2=O)s1 | -8.2% |
| N/C(=N\OC(=O)CCc1ccccc1)c1ccc(Cl)cc1 | 61% (active) |
| Cc1noc(C)c1-c1ccc2ncnc(NC(C)c3ccco3)c2c1 (stereo not given) | 30.2% |
| O=C(CN1CCN(c2ccc(Cl)cc2)CC1)c1ccccc1 | 12.6% |
| COc1ccc(S(=O)(=O)N2CCOCC2)cc1C(=O)NC1CCCCC1 | -17% |
| C=CCN(C(=O)Nc1ccc2c(c1)nc(C)n2C)c1ccccc1 | 46.7% (active) |
| Cc1ccc(C)c(S(=O)(=O)Nc2cccc(-n3cnnn3)c2)c1 | 23.9% |
| N/C(=N\OC(=O)c1ccc([N+](=O)[O-])cc1)c1ccccn1 | 71% (active) |
| O=C(Cc1cc(=O)[nH][nH]1)N/N=C/c1ccccc1[N+](=O)[O-] | 13.6% |
| COCc1nnc(NC(=O)CS(=O)(=O)Cc2ccccc2)s1 | 3.05% |
| O=C(Nc1ccc(Br)cc1F)C1CC(=O)N(C2CCCCC2)C1 (stereo not given) | 0.452% |
| Cc1ccc(NC(=S)NCCN2CCOCC2)cc1 | -3.76% |
| CC1CCCN(S(=O)(=O)c2ccc(-c3ccc(=O)[nH]n3)o2)C1 (stereo not given) | -5.12% |
| O=C(Nc1nnc(S(=O)(=O)N2CCOCC2)s1)c1cccc(Br)c1 | 31.4% (active) |
| C=CCNC(=O)c1cc(-c2ccccc2O)on1 | 98.8% (active) |

| SMILES | inhibition |
| --- | --- |
| COc1ccc(-c2ccnc(SCC(=O)N3CCOCC3)n2)cc1 | 19.9% |
| CCCCOP(=O)(c1ccc(N(C)C)cc1)C(O)c1cc(OC)ccc1OC (stereo not given) | -2.17% |
| CCC(C)N(C)C1CCN(C(=S)Nc2ccc(OC)cc2)CC1 (stereo not given) | -9.08% |
| Cc1cccc(NC(=O)c2cc([N+](=O)[O-])ccc2N2CCN(C)CC2)c1 | 1.74% |
| c1ccc2[nH]c(-c3nc4ccccc4[nH]3)nc2c1 | 107% (active) |
| CCc1ccccc1NC(=O)CCOc1ccccc1 | -7.03% |
| O=C(O)CCCn1cc(NC(=O)COc2cccc(Cl)c2)cn1 | 12.7% |
| CC(C)c1ccc(C(=O)OC2CCOC2=O)cc1 (stereo not given) | -21.8% |
| Cc1ccc(C(=O)NCCc2nnc(SCC(=O)Nc3cccc(C(=O)O)c3)n2C)cc1 | -4.17% |
| COc1cccc(/C=N/Nc2ccc(Cl)nn2)c1 | 25.9% |
| O=C(NCCCc1ccccc1)c1cc(COc2c(F)cccc2F)on1 | 78.1% (active) |
| O=C(N/N=C/c1c[nH]c2ccccc12)c1cc2ccccc2o1 | 51.6% (active) |
| C=CCSc1nc2c(c(=O)[nH]c(=O)n2C)n1Cc1ccccc1 | -6.62% |
| COc1ccccc1OCC(O)CN1CCOCC1 (stereo not given) | -3.66% |
| O=c1c2ccccc2nc(N/N=C/c2ccccc2)n1O | 4.04% |
| CCC(=O)Nc1ccc(-c2ccc(N3CCCCC3)nn2)cc1 | 63.9% (active) |
| O=C(NCc1ccccc1)C(=O)NCC1OCCN1S(=O)(=O)c1ccc(Br)cc1 (stereo not given) | 3.85% |
| O=C(C1CCCN(S(=O)(=O)c2ccccc2)C1)N1CCN(c2ccc(F)cc2)CC1 (stereo not given) | -6.64% |
| Cc1csc(=Nc2ccccc2)n1CCO | -5.67% |
| CCN(CC)c1ccc(/C=N/NC(=O)CNC(=O)c2cccnc2)cc1 | -12.8% |

From PubChem BioAssay AID2315 (National Center for Advancing Translational Sciences (NCATS), 2010)
